Hits are enriched below; roughly 31% of the tested compounds scored in any of these assays.
CYP2C9 act: CYP2C9 (human) activation | AID 1024 | recombinant CYP2C9, luciferin-H conversion, luminescence; hits give high values; factor 1 = untreated enzyme, 0 = blocked | 96,000 compounds, 1.4% hits | P11712 | activation factor at 5 µM;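 active = activation factor of 2 or more for CYP2C9 at a 5 µM dose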;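 note: 0 = sulfaphenazole-blocked wells and 1 = vehicle-only wells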
CYP2C9 inh: inhibitors of human CYP2C9 | P11712 | CYP2C9 Supersomes, luciferin-H conversion, luminescence | inhibition, % at 5 µM | 96,000 compounds, 20% hits | AID 777;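 active = blocking of liver enzyme CYP2C9 beyond about 50% at 5 µM, limit read from the data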
CYP2C19 activ: cytochrome P450 2C19 (human) activation; recombinant CYP2C19, luciferin-H EGE luminescence; hits give high values; 0 = fully inhibited enzyme, 1 = untreated enzyme; activation factor at 5 µM; 96,000 tested, under 10 active; AID 1025;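 active = activation factor of at least 2 at 5 µM in the primary screen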;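 note: 0 = wells with 2.5 mM tranylcypromine and 1 = vehicle-only wells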
Target sequence (P33261 whole entry, looked up): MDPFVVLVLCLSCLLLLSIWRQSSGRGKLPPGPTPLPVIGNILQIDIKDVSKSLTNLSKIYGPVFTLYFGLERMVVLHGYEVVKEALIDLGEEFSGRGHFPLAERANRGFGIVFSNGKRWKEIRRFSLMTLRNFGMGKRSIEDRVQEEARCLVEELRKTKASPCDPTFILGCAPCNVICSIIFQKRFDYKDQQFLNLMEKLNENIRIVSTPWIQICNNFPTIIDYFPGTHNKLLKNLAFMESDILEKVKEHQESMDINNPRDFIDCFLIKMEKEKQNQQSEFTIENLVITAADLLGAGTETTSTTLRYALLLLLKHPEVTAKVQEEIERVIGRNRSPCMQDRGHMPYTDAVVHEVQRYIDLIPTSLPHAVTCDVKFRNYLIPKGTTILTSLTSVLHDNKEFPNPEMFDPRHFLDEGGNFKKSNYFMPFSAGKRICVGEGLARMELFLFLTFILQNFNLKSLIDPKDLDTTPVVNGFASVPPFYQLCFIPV
CYP2C19 inh: human CYP2C19 inhibition; CYP2C19 Supersomes, luciferin-H EGE luminescence, 30 min; 96,000 compounds, 21% hits; inhibition, % at 5 µM; P33261;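 active = CYP2C19 inhibition above a set limit at 5 µM in the primary screen, cut at about 50% in these data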;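 note: plate controls were negative control wells for no effect and 2.5 mM tranylcypromine positive control for full effect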
* marks the source's active call; other numbers are inactive results.

Results for CCCCCCCCc1nnc(NC(=O)c2ccco2)s1 ?
CYP2C9 act: 0.6; CYP2C9 inh: 43.0; CYP2C19 activ: 0.7; CYP2C19 inh: 28.3

Results for O=C(N/C=C\c1ccccc1)NCc1ccc(Cl)cc1Cl ?
CYP2C9 act: 0.8; CYP2C9 inh: 19.6; CYP2C19 activ: 0.7; CYP2C19 inh: 27.4

What do the screens show for `CCn1cc(C(C)(C)C)c(C#N)c1NC(C)=O`?
CYP2C9 act: 1.4; CYP2C9 inh: -37.5; CYP2C19 activ: 0.9; CYP2C19 inh: 5.2

How did c1ccc(CSc2nnc(-c3c[nH]c4ccccc34)o2)cc1 do in these assays?
CYP2C9 act: 1; CYP2C9 inh: 0.3; CYP2C19 activ: 1.1; CYP2C19 inh: -10.1

Results for C/C(N)=C(/C#N)C(=O)CN1CCCCC1 ?
CYP2C9 act: 1.2; CYP2C9 inh: -18.2; CYP2C19 activ: 1.1; CYP2C19 inh: -10.7

Results for CCCCc1nnc(NC(=O)C2CCCO2)s1 (stereo not drawn) ?
CYP2C9 act: 1; CYP2C9 inh: 3.6; CYP2C19 activ: 1; CYP2C19 inh: -2.6

Results for Cc1cc(C)nc(SCCC(=O)Nc2cccc3ccccc23)n1 ?
CYP2C9 act: 2.5*; CYP2C9 inh: -145.5; CYP2C19 activ: 0.6; CYP2C19 inh: 44.8

How did CCOc1ccc(CCNC(=O)CN2CCN(Cc3ccccc3C)C2=O)cc1OCC do in these assays?
CYP2C9 act: 0.6; CYP2C9 inh: 36.3; CYP2C19 activ: 0.6; CYP2C19 inh: 35.5

How did c1cc(-c2noc(CC3CCCCC3)n2)ccn1 do in these assays?
CYP2C9 act: 0.2; CYP2C9 inh: 77.0*; CYP2C19 activ: 0; CYP2C19 inh: 98.8*

What do the screens show for `Cc1ccc(C)c(-c2cc(C(=O)NCc3cccs3)c3ccccc3n2)c1`?
CYP2C9 act: 0.5; CYP2C9 inh: 51.8*; CYP2C19 activ: 0.7; CYP2C19 inh: 28.9

What do the screens show for `COc1ccc(CN(Cc2cccnc2)S(=O)(=O)c2ccc(-n3cnnn3)c(C)c2)cc1OC`?
CYP2C9 act: 0.1; CYP2C9 inh: 94.4*; CYP2C19 activ: 0.2; CYP2C19 inh: 80.5*

What do the screens show for `CCOC(=O)C1C(=O)C=C(c2ccc(NS(C)(=O)=O)cc2)CC1c1ccco1` (stereo not drawn)?
CYP2C9 act: 0.2; CYP2C9 inh: 75.4*; CYP2C19 activ: 0.8; CYP2C19 inh: 20.9

Results for Brc1ccccc1-c1nnc2sc(Cc3ccccc3)nn12 ?
CYP2C9 act: 0.4; CYP2C9 inh: 61.6*; CYP2C19 activ: 0; CYP2C19 inh: 95.1*

How did COc1cccc(CNC(=O)CCNS(=O)(=O)c2cccs2)c1 do in these assays?
CYP2C9 act: 0.9; CYP2C9 inh: 5.8; CYP2C19 activ: 0.1; CYP2C19 inh: 90.1*

How did Cc1ccc(-c2nc(-c3ccccn3)no2)cc1Cl do in these assays?
CYP2C9 act: 0.9; CYP2C9 inh: 10.6; CYP2C19 activ: 0.6; CYP2C19 inh: 41.8

How did CCOC(=O)Cc1c(C)nc2c(-c3ccc(Cl)cc3)c[nH]n2c1=O do in these assays?
CYP2C9 act: 0.3; CYP2C9 inh: 66.6*; CYP2C19 activ: 0.9; CYP2C19 inh: 6.7

Results for Clc1ccc(Cn2cc(/C=N/n3cnnc3)c3ccccc32)cc1 ?
CYP2C9 act: 0.6; CYP2C9 inh: 39.8; CYP2C19 activ: 0.2; CYP2C19 inh: 80.2*

What do the screens show for `CCCCCNc1nc2ccccc2nc1NS(=O)(=O)c1cccs1`?
CYP2C9 act: 0.3; CYP2C9 inh: 68.3*; CYP2C19 activ: 1; CYP2C19 inh: 4.2

Results for Cc1ccc(N2C(=O)c3n[nH]c(C)c3C2c2cccnc2)cc1 (stereo not drawn) ?
CYP2C9 act: 0.7; CYP2C9 inh: 30.5; CYP2C19 activ: 0.6; CYP2C19 inh: 39.6

How did Cc1c(C(=O)Nc2ccc(F)cc2)oc2ccc(S(=O)(=O)N3CC(C)CC(C)C3)cc12 (stereo not drawn) do in these assays?
CYP2C9 act: 0.4; CYP2C9 inh: 57.8*; CYP2C19 activ: 1; CYP2C19 inh: -3.5

What do the screens show for `CCCC(=O)Nc1ccc2oc(-c3ccncc3)nc2c1`?
CYP2C9 act: 0.2; CYP2C9 inh: 78.4*; CYP2C19 activ: 0.4; CYP2C19 inh: 56.1*

Results for CSC(=NCCCN1CCOCC1)NS(=O)(=O)c1cccs1 ?
CYP2C9 act: 1.2; CYP2C9 inh: -15.4; CYP2C19 activ: 1; CYP2C19 inh: -3.4

Results for CN1CCN(c2ccccc2NC(=O)c2ccc(OCc3ccccc3)cc2)CC1 ?
CYP2C9 act: 0.6; CYP2C9 inh: 39.8; CYP2C19 activ: 0.5; CYP2C19 inh: 48.0

Results for CSCCC(NC(N)=O)C(=O)NCc1ccccc1Cl (stereo not drawn) ?
CYP2C9 act: 1.3; CYP2C9 inh: -33.3; CYP2C19 activ: 1; CYP2C19 inh: 3.9

Results for N#CCCN1CCN(S(=O)(=O)c2ccc(S(=O)(=O)N3CCOCC3)cc2)CC1 ?
CYP2C9 act: 1; CYP2C9 inh: -1.4; CYP2C19 activ: 1.1; CYP2C19 inh: -13.6

What do the screens show for `O=C(O)c1ccc(NS(=O)(=O)c2ccc(Cl)cc2)cc1`?
CYP2C9 act: 1.1; CYP2C9 inh: -7.1; CYP2C19 activ: 1; CYP2C19 inh: -2.1

Results for O=P(O)(CCCCP(=O)(O)CCc1ccccc1)CCc1ccccc1 ?
CYP2C9 act: 1.1; CYP2C9 inh: -11.8; CYP2C19 activ: 1.1; CYP2C19 inh: -14.0

Results for CC(=O)Nc1cc(C(F)(F)F)ccc1N1CCOCC1 ?
CYP2C9 act: 1.1; CYP2C9 inh: -5.6; CYP2C19 activ: 1; CYP2C19 inh: -1.1

How did Cn1c(C(=O)NCCCN2CCN(c3ccccc3F)CC2)cc2c(=O)n(C)c3ccccc3c21 do in these assays?
CYP2C9 act: 0.5; CYP2C9 inh: 50.0*; CYP2C19 activ: 0.3; CYP2C19 inh: 65.6*

Results for CC(=O)Nc1ccc(S(=O)(=O)N2CCSC2c2ccccc2)cc1 (stereo not drawn) ?
CYP2C9 act: 0.7; CYP2C9 inh: 31.0; CYP2C19 activ: 0.4; CYP2C19 inh: 59.1*

How did CCCCOc1ccc(OCCCC)c2c1NC1(N2)C(=O)N(C(C)=O)c2ccccc21 do in these assays?
CYP2C9 act: 0.8; CYP2C9 inh: 24.1; CYP2C19 activ: 0.5; CYP2C19 inh: 53.4*

How did O=C(O)c1ccc(CNCc2c(Cl)cccc2Cl)cc1 do in these assays?
CYP2C9 act: 1.1; CYP2C9 inh: -15.0; CYP2C19 activ: 1.1; CYP2C19 inh: -14.7

What do the screens show for `CCCS(=O)(=O)N1CCCC(C(=O)NCCc2ccc(Cl)cc2)C1` (stereo not drawn)?
CYP2C9 act: 0.4; CYP2C9 inh: 55.5*; CYP2C19 activ: 0.7; CYP2C19 inh: 27.5

What do the screens show for `O=C(NCCCN1CCCC1=O)c1cccc(N2CCCC2=O)c1`?
CYP2C9 act: 0.7; CYP2C9 inh: 28.4; CYP2C19 activ: 0.9; CYP2C19 inh: 12.4

How did CCOc1cc(-c2c(C)c(CC)nc(N)c2C#N)ccc1O do in these assays?
CYP2C9 act: 0.8; CYP2C9 inh: 23.2; CYP2C19 activ: 0.4; CYP2C19 inh: 62.8*

Results for O=C(Nc1ccc(Br)cn1)C1CCCN1S(=O)(=O)c1ccccc1 (stereo not drawn) ?
CYP2C9 act: 0.2; CYP2C9 inh: 77.1*; CYP2C19 activ: 0.5; CYP2C19 inh: 52.3*

How did Cc1ccc(CNC(=O)c2cc3c(C)nc4ccccc4c3o2)cc1 do in these assays?
CYP2C9 act: 0.9; CYP2C9 inh: 9.6; CYP2C19 activ: 0.9; CYP2C19 inh: 14.2

Screening results as filed in PubChem.
